Screening results: PubChem BioAssay, several laboratories
HSF-1 act = HSF-1 activators, primary screen, NIH3T3-HGL cells, MG132 stress, luminescence, single point | NIH3T3-HGL HSF-1 luciferase reporter, 8 h; 100% = twice DMSO control signal | activation, % at 9 µM | 300,000 tested, 1.7% active | AID 504408, 2011;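 active means mean replicate activation of at least 50% with a set share of replicates each reaching 50%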
FXN GAA850 act = FXN promoter activators, primary screen, cell-based, luciferase luminescence, HEK293 lucGAA850. HEK293 lucGAA850 FXN promoter luciferase reporter, 24 h; percent of 10 µM SAHA response. activation, % at 6 µM. 360,000 tested, 0.56% active. AID 540364, 2011;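 active means activation above the average of all compounds screened plus 3 SD, cutoff fixed separately per campaign, cut at about 7.5% in these data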
NR0B1 inh = DAX1 (NR0B1) inhibitors, primary screen, cell-based, HEK293, Gal4-DAX1, luciferase luminescence; Nuclear receptor subfamily 0 group B member 1 (Homo sapiens), P51843; HEK293 Gal4-DAX1 luciferase reporter; inhibition, % at 6.75 µM; 340,000 tested, 0.99% active; AID 504766, 2011;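 active means inhibition above the mean over all tested compounds plus 3 SD, cut at about 4.2% in these data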;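 further: inhibition shows as a rise in luminescence from relieved DAX1 repression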
Target sequence (P51843 207-470 limits assumed): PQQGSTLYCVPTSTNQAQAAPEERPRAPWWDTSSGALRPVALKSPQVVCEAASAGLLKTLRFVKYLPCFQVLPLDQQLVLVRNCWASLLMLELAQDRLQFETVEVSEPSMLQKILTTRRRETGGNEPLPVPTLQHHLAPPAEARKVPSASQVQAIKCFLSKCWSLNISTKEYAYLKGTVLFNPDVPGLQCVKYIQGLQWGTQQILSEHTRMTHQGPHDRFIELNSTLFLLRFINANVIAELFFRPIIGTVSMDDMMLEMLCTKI
HSF1 inhib = HSF1 inhibitors in luciferase reporter cells, primary screen, cell-based, NIH3T3, luminescence; NIH3T3-HGL HSE-luciferase, MG132-induced, luminescence 8 h; active compounds read low; activity change, negative = inhibition, % at 7.5 µM (by protocol); 300,000 tested, 0.77% active; AID 2098, 2009;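 active means more than half of replicate wells show activity change below -50%, luminescence cut by over half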;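 further: luciferase reports HSF-1 transcriptional activity via heat shock element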
HSP90 refold inh = HSP90 inhibitors, primary screen, cell lysate, luminescence | Heat shock protein HSP 90 (rabbit reticulocyte lysate; luciferase refolding) | AID 1789, 2009 | Rabbit reticulocyte lysate, luciferase refolding luminescence, 3 h | 290,000 tested, 0.91% active | inhibition, % at 5.6 µM;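 active means inhibition above the screen-wide mean plus 3 SD, computed separately per campaign, cut at about 16% in these data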;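 further: inhibitors lower the luminescence because luciferase stays unfolded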
AHR activator = AHR activators, primary screen, cell-based, luminescence, luciferase reporter, human; Aryl hydrocarbon receptor (Homo sapiens), P35869; AHR-responsive luciferase reporter cells; activation, % at 5 µM; 320,000 tested, 2.5% active; in the data active means activation above about 47%
A number is an active result; ! = a repeat was not active. This is a sample that favours compounds with a hit; in the whole collection about 5.9% have one here.

CCN(c1ccccc1)S(=O)(=O)c1nnc(NC(=O)C(C)(C)C)s1 was read as HSF-1 act inactive, FXN GAA850 act inactive, NR0B1 inh inactive, HSF1 inhib inactive, HSP90 refold inh inactive and AHR activator inactive.
C[C@H]1CN([C@@H](C)CO)S(=O)(=O)c2ccc(C#Cc3ccccn3)cc2O[C@@H]1CN(C)C(=O)C1CC1 was read as FXN GAA850 act inactive and NR0B1 inh inactive.
`Cc1ccc2oc(=O)c3cc(C(=O)NCc4ccco4)sc3c2c1` gave HSF-1 act inactive, FXN GAA850 act inactive, NR0B1 inh 6.1, HSF1 inhib inactive, HSP90 refold inh inactive and AHR activator inactive.
Screening COc1cccc2cc(C(=O)NCc3ccco3)c(=Nc3ccc(C(=O)O)cc3)oc12 returned HSF-1 act inactive, FXN GAA850 act inactive, NR0B1 inh inactive, HSF1 inhib -63.2, HSP90 refold inh inactive and AHR activator inactive.
`CCSc1ncc(Cl)c(C(=O)Nc2ccccc2C)n1` gave HSF-1 act 55, FXN GAA850 act inactive, NR0B1 inh inactive, HSF1 inhib inactive, HSP90 refold inh inactive and AHR activator inactive.
`Cn1c(/C=C/c2ccccc2)nc2ccccc21` gave HSF-1 act inactive, FXN GAA850 act inactive, NR0B1 inh inactive, HSF1 inhib inactive, HSP90 refold inh inactive and AHR activator inactive.
Cc1ccc(NC(=O)Nc2ncccc2C)cc1 was read as HSF-1 act inactive, FXN GAA850 act inactive, NR0B1 inh inactive, HSF1 inhib inactive, HSP90 refold inh inactive and AHR activator 57.
For CCCc1c(C(=O)N/N=C(\C)c2ccc(CC(C)C)cc2)nnn1-c1nonc1N the results were FXN GAA850 act inactive and NR0B1 inh inactive.
Screening COc1ccc(N=Cc2ccc[nH]2)cc1 returned HSF-1 act inactive, FXN GAA850 act inactive, NR0B1 inh inactive, HSF1 inhib -62.5, HSP90 refold inh inactive and AHR activator inactive.
`Cc1ccc(NC(=S)NNC(=S)NC2CCCCC2)cc1` gave HSF-1 act inactive, FXN GAA850 act inactive, NR0B1 inh inactive, HSF1 inhib inactive, HSP90 refold inh inactive and AHR activator 50.
Screening Cc1ccc(C(=O)Nc2ccccc2Sc2ccccc2)cc1 returned HSF-1 act 57, FXN GAA850 act inactive, NR0B1 inh inactive, HSF1 inhib inactive, HSP90 refold inh inactive and AHR activator inactive.
Screening CC(=O)c1sc(NC(=O)COc2ccccc2)nc1C returned HSF-1 act inactive, FXN GAA850 act inactive, NR0B1 inh 4.5, HSF1 inhib inactive, HSP90 refold inh inactive and AHR activator inactive.
Cc1nn(CC(=O)Nc2ccc3c(c2)nc(CCN2CCCCC2)n3C)c(=O)c2ccccc12 was read as HSF-1 act 53.4, FXN GAA850 act inactive, NR0B1 inh inactive, HSF1 inhib inactive, HSP90 refold inh inactive and AHR activator inactive.
For COc1ccc(NC(=O)CCS(=O)(=O)c2ccc(Br)s2)cc1 the results were HSF-1 act inactive, FXN GAA850 act inactive, NR0B1 inh inactive, HSF1 inhib inactive, HSP90 refold inh inactive and AHR activator inactive.
Screening COc1ccccc1-c1cc(=O)c2c(O)ccc([N+](=O)[O-])c2o1 returned HSF-1 act inactive, FXN GAA850 act inactive, NR0B1 inh inactive, HSF1 inhib inactive and AHR activator inactive.
O=C(O)c1ccc(S(=O)(=O)c2ccc3c(c2)C(=O)N(c2ccc(Br)cc2)C3=O)cc1 was read as HSF-1 act inactive, FXN GAA850 act inactive, NR0B1 inh inactive, HSF1 inhib inactive, HSP90 refold inh inactive and AHR activator inactive.
For Cc1ccc(C(=O)N2CCSCC2)cc1 the results were HSF-1 act inactive, FXN GAA850 act inactive, NR0B1 inh inactive, HSF1 inhib inactive, HSP90 refold inh 17 and AHR activator inactive.
`O=C(OC1CCOC1=O)c1ccc(NS(=O)(=O)c2cccs2)cc1` (stereo not given) gave HSF-1 act inactive, FXN GAA850 act inactive, NR0B1 inh inactive, HSF1 inhib inactive, HSP90 refold inh inactive and AHR activator inactive.
For COc1ccc(Nc2nc(-c3ccc4c(c3)NC(=O)CO4)cs2)cc1 the results were HSF-1 act inactive, FXN GAA850 act inactive, NR0B1 inh inactive, HSF1 inhib inactive, HSP90 refold inh inactive and AHR activator inactive.
`Cn1cccc1C1C=C(c2ccc(C(C)(C)C)cc2)Nc2ncnn21` (stereo not given) gave HSF-1 act inactive, FXN GAA850 act inactive, NR0B1 inh inactive, HSF1 inhib inactive and AHR activator 67.
For CC(=O)Nc1ccc(NC(=O)CSc2ncc(C(=O)Nc3ccc(Cl)cc3)c(=O)n2C)cc1 the results were HSF-1 act inactive, FXN GAA850 act inactive, NR0B1 inh inactive, HSF1 inhib inactive and AHR activator 68.
`O=S(=O)(c1ccc(-c2n[nH]c(=S)o2)cc1)N1CCCCC1` gave HSF-1 act inactive, FXN GAA850 act inactive, NR0B1 inh inactive, HSF1 inhib inactive, HSP90 refold inh inactive and AHR activator inactive.
CCCCc1cc(=O)oc2cc(C)cc(OCC(=O)NCc3ccccn3)c12 was read as HSF-1 act inactive, FXN GAA850 act inactive, NR0B1 inh inactive, HSF1 inhib inactive, HSP90 refold inh inactive and AHR activator inactive.
`CCOc1ccc(N2CC(C(=O)Nc3ccc4c(c3)OCCO4)CC2=O)cc1` (stereo not given) gave HSF-1 act inactive, FXN GAA850 act inactive, NR0B1 inh inactive, HSF1 inhib -65, HSP90 refold inh inactive and AHR activator inactive.
Screening COc1ccc(N2CC(C(=O)NCCc3c[nH]c4ccccc34)CC2=O)cc1 (stereo not given) returned HSF-1 act inactive, FXN GAA850 act inactive, NR0B1 inh inactive, HSF1 inhib inactive, HSP90 refold inh inactive and AHR activator inactive.
`CCn1c(SCC(=O)Nc2ccccc2C)nc2nc3c(cc2c1=O)COC(C)(C)C3` gave HSF-1 act inactive, FXN GAA850 act inactive, NR0B1 inh 5.5, HSF1 inhib inactive, HSP90 refold inh inactive and AHR activator inactive.
For Cc1noc(C)c1Cn1c(C)c(C(=O)NCc2ccc3c(c2)OCCO3)sc1=O the results were FXN GAA850 act inactive.
For Cc1ccc(S(=O)(=O)N2CCN(C(=O)c3c(C)nn(-c4ccccc4)c3Cl)CC2)cc1 the results were HSF-1 act inactive, FXN GAA850 act inactive, NR0B1 inh inactive, HSF1 inhib inactive, HSP90 refold inh inactive and AHR activator inactive.
Screening COc1ccc(C2c3c(ncn(CCCO)c3=N)Oc3ccc4ccccc4c32)cc1OC (stereo not given) returned HSF-1 act inactive, FXN GAA850 act inactive, HSF1 inhib inactive, HSP90 refold inh inactive and AHR activator inactive.
Screening CCCC(C)(C)C(=O)N1CCC1(C)C(=O)NS(=O)(=O)c1ccc(Cl)cc1 (stereo not given) returned FXN GAA850 act inactive.
